# Laboratory results: PubChem BioAssay (NCI)
# About 79,000 compounds went through this panel and 15% of them were active in at least one assay; those are over-represented in the sample as a whole. A number with no mark means an inactive call. Activity calls are given as the source filed them. Cut-off read from the data, not from the text of the source: active = growth inhibition above about 70%; inactive = the rest.
# Experiment: NCI Yeast Anticancer Drug Screen. Data for the rad18 strain (AID 177)
# Conditions: S. cerevisiae rad18 mutant growth inhibition; at 3.7 µM; active compounds read high
# In short: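 Steps: expose repair-mutant yeast to compound; measure growth; express as inhibition relative to vehicle control.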
row,SMILES,growth inhibition
1,CCN(CC)CC[n+]1ccc2c(C)c3[nH]c4ccc(O)cc4c3c(C)c2c1,-2%
2,O=[n+]1c2ccc(Cl)cc2n([O-])c2ccc(Cl)cc21,12%
3,CCOP(=O)(OCC)C(Cc1ccccc1)N=C(c1ccccc1)c1ccccc1 (stereo not drawn),4%
4,CC[C@@]1(O)C(=O)OCc2c1cc1n(c2=O)Cc2cc3c(N)cccc3nc2-1,-11%
5,COC1C=COC2(C)Oc3c(C)c(O)c4c(c3C2=O)/C(=N/C2CCC(O)OC2C)C=C(NC(=O)/C(C)=C\C(=O)C2CC2C(O)C(C)C(O)C(C)C(OC(C)=O)C1C)C4=O (stereo not drawn),0%
6,COc1cc2c(c(OC)c1OC)-c1c(cc3c(c1OC)OCO3)CC(C)C(C)(O)C2OC(=O)c1ccccc1 (stereo not drawn),-37%
7,O=c1ssc2ncccc12,27%
8,O=C1C2C(C(=O)N1c1ccc(OCc3ccccc3)cc1)C1c3ccccc3C2C2CCCCN21 (stereo not drawn),12%
9,COc1ccc(-c2cn(-c3ccc(I)cc3)c3ncnc(N)c23)cc1,-9%
10,CCOC(=O)C(NC(=O)c1ccccc1)(N1CCN(c2cc3c(cc2F)c(=O)c(C(=O)O)cn3C2CC2)CC1)C(F)(F)F (stereo not drawn),-1%
11,C/C(=N\O)C1CC2C=C(C#N)C1N(Cc1ccccc1)C2 (stereo not drawn),13%
12,CC/C(=C(\c1ccccc1)c1ccc(OCCN(C)C)cc1)c1ccccc1,12%
13,COc1ccccc1N=NC(C(=O)c1ccccc1)C(=O)c1ccccc1,10%
14,CC(O)C(O)C(O)C(/C=N\Nc1ccccc1)=N/Nc1ccccc1 (stereo not drawn),9%
15,COc1ccc(/C=C2\SC(=S)N(/C=C/c3nc4ccccc4[nH]c3=O)C2=O)cc1OC,20%
16,N#CN=Nc1cc(Cl)c(N=NC#N)cc1Cl,-16%
17,Cc1ccc(S(=O)(=O)Oc2cc(Cl)c(Cl)cc2Cl)cc1,-2%
18,c1ccc2c(c1)Oc1cccc3cccc-2c13,26%
19,O=C(c1ccc(Cl)cc1Cl)C(Cl)Cl,-34%
20,CC(C)C1=CCC2C(=C1)CCC1C(C)(C(=O)O)CCCC21C (stereo not drawn) (tested in a mixture with another compound),-9%

row,SMILES,growth inhibition
1,COc1cc(/C=C2\CCc3ccccc3C2=O)cc(OC)c1OC,8%
2,CC(=O)[O][Bi]([c]1ccccc1)[c]1ccccc1,30%
3,S=C(N/N=C/c1ccccn1)Nc1ccc(Cl)cc1,-3%
4,COc1cc(CC2CC(c3ccc4c(c3)OCO4)OC2=O)cc(OC)c1OC (stereo not drawn),-3%
5,CNC1C(OC2C(OC3C(O)C(O)C(N=C(N)N)C(O)C3N=C(N)N)OC(C)C2(O)CO)OC(CO)C(O)C1O (stereo not drawn),10%
6,NNC(=O)CCc1ccc2ccc3ccccc3c2c1,15%
7,Oc1ccc2ccccc2c1C(c1ccc(Cl)cc1)c1c(O)ccc2ccccc12,-8%
8,CCCCN(CCCC)CCSc1ccc(Cl)cc1,-11%
9,CCC(C)COC(=O)c1ccc(N=Cc2ccc(C=Nc3ccc(C(=O)OCC(C)CC)cc3)cc2)cc1 (stereo not drawn),-3%
10,CC1(C)C(=O)OC(n2cc(F)c(=O)[nH]c2=O)C1=O (stereo not drawn),8%
11,O=[N+]([O-])CC(SCc1ccccc1)c1ccc2c(c1)OCO2 (stereo not drawn),23%
12,COc1cc2c(cc1[N+](=O)[O-])C(=O)C(Br)(Br)CCC2,64%
13,OCC1OC(OCC(O)C(O)C(O)C(/C=N/Nc2ccccc2)=N/Nc2ccccc2)C(O)C(O)C1O (stereo not drawn),25%
14,COc1ccc(N=C2C(=O)Nc3ccc(Br)cc32)cc1,-36%
15,Cn1c(=O)c2ccccc2c2ccccc21,5%
16,CC[n+]1ccc2c(C)c3[nH]c4ccc(O)cc4c3c(C)c2c1,2%
17,CC(=O)ON1C(=O)c2cccc3cccc(c23)C1=O,29%
18,COc1ccc2ccc3ccccc3c2c1C=O,2%
19,OC1CCCc2c1cc1ccc3cccc4ccc2c1c34 (stereo not drawn),-3%

# Same assay, conditions: S. cerevisiae rad18 mutant growth inhibition; at 11.0 µM; active compounds read high
row,SMILES,growth inhibition
1,CCN(CC)CC[n+]1ccc2c(C)c3[nH]c4ccc(O)cc4c3c(C)c2c1,3%
2,O=[n+]1c2ccc(Cl)cc2n([O-])c2ccc(Cl)cc21,25%
3,CCOP(=O)(OCC)C(Cc1ccccc1)N=C(c1ccccc1)c1ccccc1 (stereo not drawn),29%
4,CC[C@@]1(O)C(=O)OCc2c1cc1n(c2=O)Cc2cc3c(N)cccc3nc2-1,-13%
5,COC1C=COC2(C)Oc3c(C)c(O)c4c(c3C2=O)/C(=N/C2CCC(O)OC2C)C=C(NC(=O)/C(C)=C\C(=O)C2CC2C(O)C(C)C(O)C(C)C(OC(C)=O)C1C)C4=O (stereo not drawn),-4%
6,COc1cc2c(c(OC)c1OC)-c1c(cc3c(c1OC)OCO3)CC(C)C(C)(O)C2OC(=O)c1ccccc1 (stereo not drawn),-26%
7,O=c1ssc2ncccc12,74% (active)
8,O=C1C2C(C(=O)N1c1ccc(OCc3ccccc3)cc1)C1c3ccccc3C2C2CCCCN21 (stereo not drawn),8%
9,COc1ccc(-c2cn(-c3ccc(I)cc3)c3ncnc(N)c23)cc1,-10%
10,CCOC(=O)C(NC(=O)c1ccccc1)(N1CCN(c2cc3c(cc2F)c(=O)c(C(=O)O)cn3C2CC2)CC1)C(F)(F)F (stereo not drawn),0%
11,C/C(=N\O)C1CC2C=C(C#N)C1N(Cc1ccccc1)C2 (stereo not drawn),40%
12,CC/C(=C(\c1ccccc1)c1ccc(OCCN(C)C)cc1)c1ccccc1,71% (active)
13,COc1ccccc1N=NC(C(=O)c1ccccc1)C(=O)c1ccccc1,9%
14,CC(O)C(O)C(O)C(/C=N\Nc1ccccc1)=N/Nc1ccccc1 (stereo not drawn),9%
15,COc1ccc(/C=C2\SC(=S)N(/C=C/c3nc4ccccc4[nH]c3=O)C2=O)cc1OC,39%
16,N#CN=Nc1cc(Cl)c(N=NC#N)cc1Cl,-11%
17,Cc1ccc(S(=O)(=O)Oc2cc(Cl)c(Cl)cc2Cl)cc1,1%
18,c1ccc2c(c1)Oc1cccc3cccc-2c13,25%
19,O=C(c1ccc(Cl)cc1Cl)C(Cl)Cl,-1%
20,CC(C)C1=CCC2C(=C1)CCC1C(C)(C(=O)O)CCCC21C (stereo not drawn) (tested in a mixture with another compound),-20%

row,SMILES,growth inhibition
1,COc1cc(/C=C2\CCc3ccccc3C2=O)cc(OC)c1OC,7%
2,CC(=O)[O][Bi]([c]1ccccc1)[c]1ccccc1,72% (active)
3,S=C(N/N=C/c1ccccn1)Nc1ccc(Cl)cc1,-5%
4,COc1cc(CC2CC(c3ccc4c(c3)OCO4)OC2=O)cc(OC)c1OC (stereo not drawn),-1%
5,CNC1C(OC2C(OC3C(O)C(O)C(N=C(N)N)C(O)C3N=C(N)N)OC(C)C2(O)CO)OC(CO)C(O)C1O (stereo not drawn),5%
6,NNC(=O)CCc1ccc2ccc3ccccc3c2c1,-8%
7,Oc1ccc2ccccc2c1C(c1ccc(Cl)cc1)c1c(O)ccc2ccccc12,2%
8,CCCCN(CCCC)CCSc1ccc(Cl)cc1,-7%
9,CCC(C)COC(=O)c1ccc(N=Cc2ccc(C=Nc3ccc(C(=O)OCC(C)CC)cc3)cc2)cc1 (stereo not drawn),3%
10,CC1(C)C(=O)OC(n2cc(F)c(=O)[nH]c2=O)C1=O (stereo not drawn),8%
11,O=[N+]([O-])CC(SCc1ccccc1)c1ccc2c(c1)OCO2 (stereo not drawn),79% (active)
12,COc1cc2c(cc1[N+](=O)[O-])C(=O)C(Br)(Br)CCC2,96% (active)
13,OCC1OC(OCC(O)C(O)C(O)C(/C=N/Nc2ccccc2)=N/Nc2ccccc2)C(O)C(O)C1O (stereo not drawn),30%
14,COc1ccc(N=C2C(=O)Nc3ccc(Br)cc32)cc1,-39%
15,Cn1c(=O)c2ccccc2c2ccccc21,31%
16,CC[n+]1ccc2c(C)c3[nH]c4ccc(O)cc4c3c(C)c2c1,23%
17,CC(=O)ON1C(=O)c2cccc3cccc(c23)C1=O,86% (active)
18,COc1ccc2ccc3ccccc3c2c1C=O,3%
19,OC1CCCc2c1cc1ccc3cccc4ccc2c1c34 (stereo not drawn),99% (active)
